Measurements reported in ChEMBL document CHEMBL4513146, “CO-ADD screening of Karazin Kharkiv National University (Ukraine) compounds”.
Entries with a potency or affinity are not part of this list.

Tested on: Staphylococcus aureus
Settings: Concentration 32 ug.mL-1;; ASSAY_TEST Inhibition of Bacterial Growth; detection method Absorption (OD600); MEDIA CAMHB; plate type 384well; NBS; CORNING #3640; time 18 hr

Compound | Inhibition [%]
Cc1cccc(C)c1NC(=O)Cn1nc2ccc(SCc3ccc(Cl)cc3)nn2c1=O | -3.66
Cc1cccc(NC(=O)Cn2nc3ccc(SC(C)(C)C)nn3c2=O)c1 | 3.72
CCc1nnc2c(SCC(=O)Nc3ccc(C)cc3Br)nc3ccccc3n12 | 2.22
COc1cccc(-n2ccn3c(SCc4ccc(C)cc4)nnc3c2=O)c1 | 8.11
Cc1ccc(-c2ccc3nn(CC(=O)N4CCN(c5ccc(F)cc5)CC4)c(=O)n3n2)cc1C | -6.93
O=C(Cn1nc2c3sccc3ncn2c1=O)Nc1ccc2c(c1)OCO2 | -1.71
Cc1ccc(-n2ccn3c(=O)n(Cc4cccc(F)c4)nc3c2=O)cc1C | -0.24
COc1ccc(-c2cc3c4nnc(CCC(=O)NCc5ccc(OC)c(OC)c5)n4ccn3n2)cc1 | 6.96
COc1ccc(CNC(=O)CSc2nnc3c4cc(-c5ccc(C)cc5)nn4ccn23)cc1 | 4.45
O=c1n(Cc2nc(-c3ccc(F)cc3)no2)nc2ccc(-c3ccccc3)nn12 | 3.21
COc1cccc(Cn2nc3n(CCC(=O)NC4CCCCC4)c(=O)c4ccccc4n3c2=O)c1 | 6.84
CC(C)NC(=O)CSc1nnc2c(=O)n(Cc3ccc(F)cc3)ccn12 | -0.55
COc1ccc(OC)c(NC(=O)Cn2nc3c4cc(-c5ccc(F)cc5)nn4ccn3c2=O)c1 | 7.29
Cc1ccc(Oc2nccn3c(=O)n(CC(=O)Nc4ccc(Br)cc4F)nc23)cc1 | 5.87
CN(C(=O)Cn1nc2n(Cc3ccco3)c(=O)c3sccc3n2c1=O)c1ccccc1 | 0.44
CCCCOc1ccc(-c2cc3c4nnc(SCC(=O)Nc5ccccc5Cl)n4ccn3n2)cc1 | 3.41
O=C(Cn1nc2c(N3CCOCC3)nccn2c1=O)Nc1cccc(C(F)(F)F)c1 | 4.69
Cc1ccccc1CN(c1ccc(Cl)cc1)S(=O)(=O)c1cccn2c(C)nnc12 | 11.54
O=C(CSc1nc2ccccc2n2cnnc12)Nc1ccc2c(c1)OCO2 | 4.59
CC(C)c1nnc2c(SCC(=O)Nc3ccc(Br)cc3)nc3ccccc3n12 | 1.25

Compound | Inhibition [%]
Cc1cc2nn(CC(=O)Nc3ccc(F)cc3F)c(=O)n2c(Nc2ccc(F)c(C)c2)n1 | 5.82
COc1ccccc1-n1ccn2c(SCc3ccc(Cl)cc3)nnc2c1=O | 7.4
COc1ccc(NC(=O)Cn2nc3cc(C)nc(Nc4cc(C)cc(C)c4)n3c2=O)cc1 | 9.51
Cc1ccc(CN(c2cccc(F)c2)S(=O)(=O)c2ccc3nnc(C)n3c2)cc1 | -4.51
CC(C)(C)S(=O)(=O)c1ccc2nn(CC(=O)Nc3ccc(Br)cc3)c(=O)n2n1 | 3.67
O=S(=O)(c1ccc2nncn2c1)N(Cc1ccccc1)c1ccc(F)c(F)c1 | -0.12
Cc1ccccc1CSc1nnc2c(=O)n(-c3ccc(F)c(F)c3)ccn12 | 12.28
COc1cccc(-n2ccn3c(SCC(=O)c4cccc(Cl)c4)nnc3c2=O)c1 | -1.54
CC(=O)c1ccc(NC(=O)Cn2nc3ccc(-c4ccc(C)c(C)c4)nn3c2=O)cc1 | 9.12
O=c1c2sccc2n2c(=O)n(Cc3cccc(Br)c3)nc2n1Cc1cccs1 | -27.59
CCCCOc1ccc(-c2cc3c4nnc(SCC(=O)Nc5c(C)cccc5C)n4ccn3n2)cc1 | -7.16
Cc1nnc2c(S(=O)(=O)N(Cc3ccccc3)c3ccc(C(C)C)cc3)cccn12 | 6.07
Cc1nnc2ccc(S(=O)(=O)N(Cc3cccc(F)c3)c3ccc(F)c(F)c3)cn12 | 0.15
O=C(Cn1nc2c(Oc3ccc(Cl)cc3)nccn2c1=O)Nc1ccc2c(c1)OCO2 | 6.57
Cc1cc(C)cc(NC(=O)Cn2nc3c4cc(-c5ccc(C)c(C)c5)nn4ccn3c2=O)c1 | 5.77
Cc1cc(Nc2ccc(F)cc2)nc2nn(Cc3cccc(C#N)c3)c(=O)n12 | -3.76
CCc1ccc(N(Cc2ccccc2F)S(=O)(=O)c2cccn3c(CC)nnc23)cc1 | -9.17
Cc1nnc2c(=O)n(CC(=O)NC3CCCC3)c3ccccc3n12 | 4.23
CCc1ccc(NC(=O)Cn2nc3n(Cc4ccco4)c(=O)c4sccc4n3c2=O)cc1 | -4.41
Cc1ccc(C)c(Cn2nc3n(CC(C)C)c(=O)c4sccc4n3c2=O)c1 | 12.61
